Test results as given in PubChem BioAssay (NCATS).
Inconclusive results are not listed. The source made the active and inactive calls. The call rests on the fitted dose curve; in most records, active means well fitted inhibition curve with a large enough effect; inconclusive means small, poorly fitted or top-dose-only effect; inactive means flat fitted curve, though single readings scatter.

What was measured:
[1] = system: CRL-7250; assay: Cytotoxic Profiling of Annotated Libraries Using Quantitative High-Throughput Screening (AID 1296008); settings: Five cell lines viability, CellTiter-Glo ATP luminescence, 48-72 h; stronger effect = lower value; on max response: on the % scale 0 is the no-effect control and ±100 the full control effect
In short: (§1)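 Compounds were pin-transferred onto cells and incubated 48 or 72 hr at 37 degree Celsius, 95% humidity. CellTiter-Glo was added, plates sat 10 min at room temperature, then ATP-coupled luminescence was imaged as the viability read-out.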

[2] = system: HEK293; assay: as above; settings: Five cell lines viability, CellTiter-Glo ATP luminescence, 48-72 h; stronger effect = lower value
In short: as §1

[3] = system: HaCat; assay: as above; settings: Five cell lines viability, CellTiter-Glo ATP luminescence, 48-72 h; stronger effect = lower value
In short: as §1

[4] = system: KB-3-1; assay: as above; settings: Five cell lines viability, CellTiter-Glo ATP luminescence, 48-72 h, stronger effect = lower value
In short: as §1

[5] = system: NIH3T3; assay: as above; settings: Five cell lines viability, CellTiter-Glo ATP luminescence, 48-72 h; stronger effect = lower value
In short: as §1

[6] = system: HACAT; assay: qHTS assay to identify novel small-molecules to repurpose for Merkel cell carcinoma treatment (AID 1296009); settings: MCC and control cell lines, CellTiter-Glo viability, 72 h; at 44.8 µM (top of the series) unless noted
In short: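 Cells exposed to NPC (8-point) and MIPE (11-point) compound dilutions for 72 hr at 37 degree celsius; viability read by CellTiter-Glo luminescence, normalized to no-cell and DMSO in-plate controls.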

[7] = system: TAB109; assay: qHTS profiling for inhibitors of Plasmodium falciparum proliferation (AID 504749);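 further: 0% = DMSO vehicle and full inhibition = artemisinin control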; settings: P. falciparum in erythrocytes, SYBR Green DNA, 72 h; series mostly up to 28.7 µM
In short: (§2)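 P. falciparum-infected erythrocytes (0.3% parasitemia, 2.5% hematocrit final) were exposed to compounds for 72 h at 37 C in 5% CO2, then lysed with SYBR Green buffer overnight at room temperature; parasite DNA fluorescence was normalized to artemisinin and DMSO controls.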

[8] = system: TAB113; assay: as above; settings: P. falciparum in erythrocytes, SYBR Green DNA, 72 h; series mostly up to 28.7 µM
In short: as §2

[9] = system: TAB165; assay: as above; settings: P. falciparum in erythrocytes, SYBR Green DNA, 72 h; series mostly up to 28.7 µM
In short: as §2

[10] = system: W2; assay: as above; settings: P. falciparum in erythrocytes, SYBR Green DNA, 72 h; series mostly up to 28.7 µM
In short: as §2
Further: nearly all actives have a fitted effect of over 60% in size.

Cn1cc(C(=O)[C@@H]2CCc3nc[nH]c3C2)c2ccccc21
inactive: outcome [1] | max response [2] 3.07% | outcome [3] | max response [4] -12.7% | max response [5] -0.574% | outcome [6]

CCCNC(C)C(=O)Nc1c(C)csc1C(=O)OC (stereo unspecified)
inactive: outcome [1] | max response [2] -4.55% | outcome [3] | max response [4] -16.9% | outcome [5] | outcome [6]

CN[C@@H]1[C@@H](O)[C@@H](O[C@@H]2[C@H](O)[C@H](O[C@H]3OC(CN)=CC[C@H]3N)[C@@H](N)C[C@H]2N)OCC1(C)O (stereo partly specified)
inactive: max response [1] 2.42% | max response [2] 4.89% | max response [3] 1.23% | max response [4] 25.6% | max response [5] 2.74%

COc1ccc(-c2cc(=O)c3c(O)cc(O[C@@H]4O[C@H](CO[C@@H]5O[C@@H](C)[C@H](O)[C@@H](O)[C@H]5O)[C@@H](O)[C@H](O)[C@H]4O)cc3o2)cc1O
inactive: max response [1] -26.4% | outcome [2] | max response [3] -10.9% | max response [4] -15.8% | max response [5] -0.449%

NC(=O)N[C@@H](CCC(=O)O)C(=O)O
inactive: outcome [1] | max response [2] -4.43% | outcome [3] | max response [4] -19.7% | outcome [5] | outcome [6]

O=C(O)/C=C/c1ccc(Cn2ccnc2)cc1
inactive: max response [1] -1.04% | max response [2] -1.65% | max response [3] 4.76% | max response [4] 2.2% | outcome [5]

CN[C@@H]1[C@H](O)[C@H](NC)[C@H]2O[C@@]3(O)C(=O)C[C@@H](C)O[C@H]3O[C@@H]2[C@H]1O
inactive: max response [1] -3.95% | max response [2] 1.03% | max response [3] 0.231% | max response [4] 16.3% | max response [5] 2.69%

CCOC(=O)[C@H](CCc1ccccc1)N[C@@H](C)C(=O)N1Cc2cc(OC)c(OC)cc2C[C@H]1C(=O)O
inactive: outcome [1] | outcome [2] | max response [3] 2.61% | max response [4] -3.37% | max response [5] 2.92%

CC(=O)OCC(=O)[C@@]1(O)CC[C@H]2[C@@H]3CCC4=CC(=O)C=C[C@]4(C)[C@@]3(F)[C@@H](O)C[C@@]21C
inactive: max response [1] 2.22% | outcome [2] | outcome [3] | max response [4] 29.8% | max response [5] 0.516% | outcome [6]

COC(=O)N/N=C/c1c[n+]([O-])c2ccccc2[n+]1[O-]
inactive: max response [1] 4.42% | outcome [2] | max response [3] -20.3% | max response [4] -2.23% | max response [5] -11.1%

CCCCOC(=O)c1ccc(N)cc1
inactive: Potency [7] | Potency [8] | Potency [9] | outcome [1] | max response [2] 4.63% | outcome [3] | max response [4] 0.229% | max response [5] -6.66% | outcome [6]

O=c1[nH]cnc2nc[nH]c12
inactive: Potency [7] | Potency [8] | Potency [9] | Potency [10] | max response [1] -2.48% | max response [2] -1.3% | outcome [3] | max response [4] -17.5% | max response [5] -0.611% | outcome [6]

CCN(CC)CC1CCCCN1CC(=O)N1c2ccccc2C(=O)Nc2cccnc21 (stereo unspecified)
inactive: Potency [7] | Potency [8] | Potency [9] | Potency [10] | max response [1] -4.06% | max response [2] 4.03% | outcome [3] | max response [4] 6.89% | max response [5] 4.32% | outcome [6]

CCN[C@H]1CN(CCCOC)S(=O)(=O)c2sc(S(N)(=O)=O)cc21
inactive: max response [1] 2.64% | max response [2] -2.35% | outcome [3] | max response [4] 14.5% | outcome [5] | outcome [6]

CC(C)NC[C@@H](O)COc1ccc(CC(N)=O)cc1
inactive: max response [1] -2.68% | outcome [2] | outcome [3] | max response [4] 3.62% | max response [5] -2.96% | outcome [6]

NC(N)=NS(=O)(=O)c1ccc(N)cc1
inactive: Potency [7] | Potency [8] | Potency [9] | Potency [10] | outcome [1] | max response [2] -6.28% | outcome [3] | max response [4] 15.5% | outcome [5] | outcome [6]

C1CCN2C[C@@H]3C[C@@H](CN4CCCC[C@@H]34)[C@H]2C1
inactive: outcome [1] | max response [2] -9.35% | outcome [3] | max response [4] 4.47% | max response [5] 3.41% | outcome [6]

C[C@@H](c1ncncc1F)C(O)(Cn1cncn1)c1ccc(F)cc1F (stereo partly specified)
inactive: max response [1] -4.65% | max response [2] 2.6% | outcome [3] | max response [4] -2.08% | max response [5] -3.08% | outcome [6]

OCc1ccc(Cl)cc1Cl
inactive: Potency [7] | Potency [8] | Potency [9] | Potency [10] | outcome [1] | max response [2] -6.19% | outcome [3] | max response [4] -1.05% | outcome [5] | outcome [6]

O=C(O)Cn1c(C(=O)Nc2nc(-c3ccccc3Cl)cs2)cc2ccccc21
inactive: Potency [7] | Potency [8] | Potency [9] | Potency [10] | outcome [1] | max response [2] -5.16% | outcome [3] | max response [4] -7.98% | outcome [5] | outcome [6]

CC1CC(OC(=O)c2ccccc2O)CC(C)(C)C1 (stereo unspecified)
inactive: Potency [7] | Potency [8] | Potency [9] | max response [1] -4.46% | outcome [2] | outcome [3] | max response [4] -9.15% | max response [5] -4.04% | outcome [6]

N[C@@H](Cc1ccc(O)cc1)C(=O)O
inactive: Potency [7] | Potency [8] | Potency [9] | Potency [10] | max response [1] 1.09% | max response [2] 3.89% | outcome [3] | max response [4] -4.34% | outcome [5] | outcome [6] inactive [at 9.27 µM]
